Composite z-score, composite Z-score and z-score data for five compounds are collected here from PubChem BioAssay.

The target in test [1] is Albumin (Bos taurus) (UniProt P02769). The experiment in a line: bovine serum albumin binders on microarray, profiling panel, artefact control for SMM control protein annotation, biochemical, small-molecule microarray, Alexa647 label, 635/667 nm fluorescence (AID 1118).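 Also: score merges 667 nm emission intensity and signal-to-noise per printed compound spot.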 As to conditions: BSA-A647 binding, fluorescence 635 nm, higher = more signal.
Test [2] can be described thus: small-molecule microarray binders of probe aXIP, primary screen, biochemical, NeuroSMM set, 635/667 nm fluorescence (AID 1119).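 Also: probe is the protein aXip251-270 applied at 1 µg/mL to compound-printed slides; binding of probe to printed compounds measured as 667 nm fluorescence plus signal to noise.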 The settings on record: higher = more signal, called active from +8 up or from −8 down.
Test [3] is described as follows: small-molecule binders of probe aNOTCH3, primary screen, biochemical, small-molecule microarray, 635/667 nm fluorescence (AID 1120).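 Also: probe is a biotin-tagged antibody raised against NOTCH3 rather than NOTCH3 protein; score merges spot fluorescence near 667 nm with spot signal to noise.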 The settings on record: higher = more signal.
A short description of test [4]: small-molecule binders of probe aNOTCH2, primary screen, biochemical, small-molecule microarray, 635/667 nm fluorescence (AID 1121).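 Also: score merges feature fluorescence read at 667 nm with its signal to noise.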 As to conditions: higher = more signal.
Test [5] addresses Carbonic anhydrase 2 (Homo sapiens) (UniProt P00918). The experiment in a line: CAII small-molecule binders, profiling panel, biochemical, small-molecule microarray, Alexa647-labelled CAII (AID 1122). The settings on record: CAII-A647 binding fluorescence, higher = more signal.
Test [6] is described as follows: COS7 lysate on small-molecule microarray, probe aHis, 635 nm (AID 1123).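 Also: z-score combines 667nm fluorescence intensity with signal-to-noise per printed compound spot.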 As to conditions: COS7 cell lysate, fluorescence, higher = more signal.
A short description of test [7]: compound binding in COS7 lysate, probe aLAP1, primary screen, cell lysate, small-molecule microarray (AID 1124).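 Also: lysate comes from COS7 cells expressing LAP1 and is applied at 0.3 µg/mL; score merges spot fluorescence near 667 nm with signal-to-noise over triplicate slides.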 As to conditions: probe aLAP1, fluorescence, higher = more signal.
Test [8] concerns Sam68 (KHDRBS1). The experiment in a line: Sam68 small-molecule binders, primary screen, biochemical, small-molecule microarray, 635 nm fluorescence (AID 1125).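 Also: score merges 667 nm channel intensity with signal to noise over triplicate slides.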 The settings on record: small-molecule microarray binding, higher = more signal.
The test system of test [9] is Chordin-like protein 2 (CHRDL2). The experiment in a line: CHRDL2 small-molecule binders, primary screen, biochemical, small-molecule microarray, 635 nm fluorescence (AID 1126).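 Also: printed compound slides probed with Chrdl2 protein at 4 µg/mL for 1 h at 4 C; score merges 667 nm emission intensity with signal to noise over three replicate slides.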 The settings on record: small-molecule microarray binding, fluorescence 635 nm; higher = more signal.
Test [10] deals with Concanavalin-A (Canavalia ensiformis) (UniProt P02866). The experiment in a line: ConA small-molecule binders, primary screen, artefact control for SMM control protein annotation, biochemical, small-molecule microarray, Alexa647 label, 635 nm (AID 1127).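 Also: z combines 667 nm emission intensity with signal-to-noise across three replicate slides.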 The settings on record: ConA-A647 binding fluorescence, higher = more signal.
Test [11] is described as follows: anti-His antibody binders, primary screen, artefact control for SMM control protein annotation, biochemical, small-molecule microarray, 635 nm fluorescence (AID 1128).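 Also: score merges feature fluorescence with signal-to-noise for each printed compound spot.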 The settings on record: anti-His Alexa647 antibody binding, higher = more signal.
Test [12] deals with Human papillomavirus type 1a E7 protein (residues 1-88). The experiment in a line: HPV1a E7 small-molecule binders, primary screen, biochemical, small-molecule microarray, residues 1-88, 635 nm (AID 1129). As to conditions: small-molecule microarray binding, fluorescence 635 nm; higher = more signal.
The target of test [13] is Focal adhesion kinase 1 (Homo sapiens) (UniProt Q05397). The experiment in a line: small-molecule microarray binders of FAK, primary screen, biochemical, 635/667 nm fluorescence, BSA, DTT (AID 1130).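 Also: composite of spot emission at 667 nm and signal to noise over triplicate slides.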 The settings on record: PTK2 binding, 635 nm fluorescence, higher = more signal.
In test [14] the test system is Fibrinogen (Alexa647-labelled). The experiment in a line: fibrinogen binders on compound microarrays, profiling panel, artefact control for SMM control-protein annotation, biochemical, small-molecule microarray, 635/667 nm fluorescence (AID 1131).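 Also: z-score merges 667 nm fluorescence with per-spot signal-to-noise over triplicate slides.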 The settings on record: fibrinogen-A647 binding fluorescence, higher = more signal.
The target of test [15] is Follistatin (Homo sapiens) (UniProt P19883). Description: follistatin binders on small-molecule microarrays, primary screen, biochemical, small-molecule microarray, 635/667 nm fluorescence (AID 1132). As to conditions: FST binding, 635 nm fluorescence, higher = more signal.
Test [16] has as its target Fibroblast growth factor 2 (Homo sapiens) (UniProt P09038). Description: FGF2 binders on small-molecule microarrays, primary screen, biochemical, small-molecule microarray, 635/667 nm fluorescence (AID 1133). The settings on record: small-molecule microarray binding, FGF2, fluorescence 635/667; higher = more signal.
The nature of test [17]: mitochondrial membrane potential change in A549 cells, profiling panel, cell-based, JC-1 fluorescence, basal, 24 h, 100 nL (AID 1138).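 Also: A549 lung adenocarcinoma cells under basal conditions with no added stimulus; test concentration not given here.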 As to conditions: higher = more signal.
Test [18] has as its system Lefty1. Description: Lefty1 binders on small-molecule microarrays, primary screen, biochemical, small-molecule microarray, 635/667 nm fluorescence (AID 1139). The settings on record: small-molecule microarray binding, fluorescence 635/667; higher = more signal.
Test [19] has as its system wheat germ agglutinin (Triticum aestivum), Alexa647-labelled. Description: wheat germ agglutinin binders on compound microarrays, profiling panel, artefact control for SMM control-protein annotation, biochemical, small-molecule microarray, 635/667 nm fluorescence (AID 1140).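 Also: score merges 667 nm feature emission with signal to noise over triplicate slides.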 As to conditions: WGA-A647 binding, 635 nm fluorescence, higher = more signal.
Test [20] has as its target Luciferin 4-monooxygenase (Photinus pyralis) (UniProt P08659). The experiment in a line: firefly luciferase enzyme inhibitors, primary screen, biochemical, luminescence, purified enzyme, 2006 set (AID 1141).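 Also: cell-free assay with purified firefly luciferase at 100 ng per well in PBS; test concentration not given here.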 As to conditions: SteadyGlo luminescence, 30 min, higher = more signal, called active from +8 up or from −8 down.

Active and inactive are the calls of the source.

Sequence of Concanavalin-A (Canavalia ensiformis) (P02866 whole entry, looked up): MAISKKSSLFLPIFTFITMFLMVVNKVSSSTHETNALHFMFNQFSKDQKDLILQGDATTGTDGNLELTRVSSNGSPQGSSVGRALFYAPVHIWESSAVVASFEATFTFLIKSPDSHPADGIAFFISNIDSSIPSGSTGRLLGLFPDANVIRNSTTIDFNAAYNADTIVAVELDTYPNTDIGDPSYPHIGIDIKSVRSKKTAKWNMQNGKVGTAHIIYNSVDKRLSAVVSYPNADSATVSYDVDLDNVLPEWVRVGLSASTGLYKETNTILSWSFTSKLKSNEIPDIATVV
Sequence of Fibroblast growth factor 2 (Homo sapiens) (P09038 whole entry, looked up): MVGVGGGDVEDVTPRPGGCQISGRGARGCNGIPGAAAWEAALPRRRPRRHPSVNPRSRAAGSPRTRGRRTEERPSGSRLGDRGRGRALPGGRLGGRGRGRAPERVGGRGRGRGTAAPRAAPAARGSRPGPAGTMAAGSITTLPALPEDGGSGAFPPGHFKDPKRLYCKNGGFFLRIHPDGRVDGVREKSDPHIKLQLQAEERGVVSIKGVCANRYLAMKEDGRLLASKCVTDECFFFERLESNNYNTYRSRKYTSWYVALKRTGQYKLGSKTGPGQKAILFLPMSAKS
Sequence of Luciferin 4-monooxygenase (Photinus pyralis) (P08659 whole entry, looked up): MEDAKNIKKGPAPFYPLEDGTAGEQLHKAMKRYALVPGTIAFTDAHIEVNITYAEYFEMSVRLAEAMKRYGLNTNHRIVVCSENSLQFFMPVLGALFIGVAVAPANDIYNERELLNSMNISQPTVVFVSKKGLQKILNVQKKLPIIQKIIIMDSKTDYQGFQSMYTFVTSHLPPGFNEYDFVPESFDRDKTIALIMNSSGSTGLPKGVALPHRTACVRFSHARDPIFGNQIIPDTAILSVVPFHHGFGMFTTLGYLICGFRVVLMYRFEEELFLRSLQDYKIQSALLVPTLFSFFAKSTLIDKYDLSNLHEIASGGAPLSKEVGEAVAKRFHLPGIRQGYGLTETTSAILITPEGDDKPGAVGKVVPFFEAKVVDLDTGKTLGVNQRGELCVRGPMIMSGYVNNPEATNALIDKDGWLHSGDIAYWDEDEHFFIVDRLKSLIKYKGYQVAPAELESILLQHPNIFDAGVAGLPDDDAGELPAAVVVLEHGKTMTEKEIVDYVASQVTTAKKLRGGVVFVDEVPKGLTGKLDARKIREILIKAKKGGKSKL
Sequence of Follistatin (Homo sapiens) (P19883 whole entry, looked up): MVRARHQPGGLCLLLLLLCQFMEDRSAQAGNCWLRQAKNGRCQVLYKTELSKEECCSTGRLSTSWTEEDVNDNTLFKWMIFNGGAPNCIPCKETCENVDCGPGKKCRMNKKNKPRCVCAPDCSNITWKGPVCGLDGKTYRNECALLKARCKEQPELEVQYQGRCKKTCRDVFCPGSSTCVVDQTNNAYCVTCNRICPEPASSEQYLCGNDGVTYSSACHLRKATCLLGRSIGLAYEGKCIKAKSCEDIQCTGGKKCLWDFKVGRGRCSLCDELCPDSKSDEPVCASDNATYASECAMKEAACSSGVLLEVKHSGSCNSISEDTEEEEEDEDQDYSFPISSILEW
Sequence of Albumin (Bos taurus) (P02769 whole entry, looked up): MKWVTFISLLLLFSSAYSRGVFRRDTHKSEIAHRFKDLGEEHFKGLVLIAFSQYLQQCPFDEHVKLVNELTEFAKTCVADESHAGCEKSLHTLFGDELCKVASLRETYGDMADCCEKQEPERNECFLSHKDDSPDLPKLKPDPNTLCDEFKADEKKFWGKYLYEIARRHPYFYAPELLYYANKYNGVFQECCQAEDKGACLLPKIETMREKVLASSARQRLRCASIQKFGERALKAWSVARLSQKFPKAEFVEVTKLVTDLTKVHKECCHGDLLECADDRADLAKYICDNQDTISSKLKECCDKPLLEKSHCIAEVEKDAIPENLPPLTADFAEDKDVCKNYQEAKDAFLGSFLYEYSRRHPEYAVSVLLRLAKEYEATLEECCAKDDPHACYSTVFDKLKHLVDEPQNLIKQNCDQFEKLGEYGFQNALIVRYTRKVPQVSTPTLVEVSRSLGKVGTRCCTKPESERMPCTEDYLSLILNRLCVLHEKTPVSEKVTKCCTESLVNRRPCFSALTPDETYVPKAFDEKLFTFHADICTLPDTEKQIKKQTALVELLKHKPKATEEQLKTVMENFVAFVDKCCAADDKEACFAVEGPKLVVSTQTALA
Sequence of Focal adhesion kinase 1 (Homo sapiens) (Q05397 whole entry, looked up): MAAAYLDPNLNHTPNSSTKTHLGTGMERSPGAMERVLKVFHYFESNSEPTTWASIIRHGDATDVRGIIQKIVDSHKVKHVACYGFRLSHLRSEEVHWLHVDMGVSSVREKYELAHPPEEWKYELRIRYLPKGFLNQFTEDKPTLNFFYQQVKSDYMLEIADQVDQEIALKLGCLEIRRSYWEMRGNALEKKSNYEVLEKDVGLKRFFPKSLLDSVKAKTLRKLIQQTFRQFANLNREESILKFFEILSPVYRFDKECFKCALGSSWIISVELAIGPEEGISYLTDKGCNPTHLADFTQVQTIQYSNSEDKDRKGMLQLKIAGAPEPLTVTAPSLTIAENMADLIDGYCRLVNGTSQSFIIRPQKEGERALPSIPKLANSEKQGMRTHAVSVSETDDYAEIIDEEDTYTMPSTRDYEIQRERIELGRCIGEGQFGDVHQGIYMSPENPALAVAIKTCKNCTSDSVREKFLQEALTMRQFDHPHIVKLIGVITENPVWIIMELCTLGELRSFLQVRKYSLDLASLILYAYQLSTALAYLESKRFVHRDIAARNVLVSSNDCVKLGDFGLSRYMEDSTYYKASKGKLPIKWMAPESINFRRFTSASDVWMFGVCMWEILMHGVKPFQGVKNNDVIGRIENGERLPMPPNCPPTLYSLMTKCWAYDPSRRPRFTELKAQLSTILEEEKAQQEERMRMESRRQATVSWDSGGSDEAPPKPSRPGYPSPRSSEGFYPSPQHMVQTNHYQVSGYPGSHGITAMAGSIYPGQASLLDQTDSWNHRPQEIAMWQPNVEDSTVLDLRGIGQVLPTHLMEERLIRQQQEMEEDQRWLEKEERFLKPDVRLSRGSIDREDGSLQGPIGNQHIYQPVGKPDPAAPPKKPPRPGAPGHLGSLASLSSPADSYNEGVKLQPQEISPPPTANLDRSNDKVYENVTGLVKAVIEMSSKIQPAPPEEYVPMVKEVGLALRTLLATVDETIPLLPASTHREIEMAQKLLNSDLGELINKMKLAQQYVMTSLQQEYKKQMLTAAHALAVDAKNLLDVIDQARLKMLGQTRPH

With `COc1ccc([Si](C)(C)[C@@H]2[C@@H](CC(=O)N(CCO)Cc3ccccc3)O[C@]3(C(=O)N(Cc4cccc(N5CCOC5=O)c4)c4ccccc43)[C@H]2C)cc1`, the composite z-score in test [1] is -0.256; in test [3], -0.269; in test [4], -0.0993; in [5], 0.596; in [6], 1.22; in test [7] it was 0.766. Also, the composite z-score was found to be 1.3 in [8]; 0.647 in test [9]; 1.08 in [10]; 1.78 in [11]; 1.13 in test [12]; 0.139 in test [13]. Moreover, the composite z-score came to 0.732 in test [14]; 0.583 in test [15]; 0.393 in test [16]; 0.899 in test [18]; 0.717 in [19]. The composite Z-score in test [2] is 1.28 (inactive). In addition, the z-score in [17] was -0.154; in test [20], 0.229 (inactive).

Consider `O=C1c2ccccc2[C@](Cc2ccccc2I)(C(=O)NCC(F)(F)F)[C@H](c2ccc(CO)cc2)N1C1CCCCC1`, for which the composite z-score in [1] is 0.689; in test [3] it was -0.0026; in test [4], -0.0956; in test [5] it was 0.729; in test [6], 2.31; in [7], 0.326. The composite z-score in [8] is 1.31; in test [9], 0.227; in test [10], 1.16; in test [11], 1.64; in test [12], 1.21; in [13] it was -0.003. The composite z-score in [14] turned out to be 0.964; in [15], 0.846; in [16] it was 0.18; in test [18], 0.289; in test [19], 0.856. The composite Z-score in [2] was 0.328 (inactive). Besides, the z-score is 2.17 in test [17] and -1.61 (inactive) in [20].

In the case of `CC(C)(C)N1CC=CC23O[C@@H]4C=CCCOC(=O)C4[C@H]2C(=O)N(CCO)[C@@H]3C1=O` (stereo not given in full), the composite z-score in test [1] is -0.0163; in test [3], -0.13; in test [4], 0.226; in test [5], 0.282; in test [6], -1.09; in [7] it was -0.155. Also, the composite z-score is -0.889 in [8]; -0.267 in test [9]; -1.39 in test [10]; -0.513 in [11]; -0.991 in [12]; -0.541 in [13]. For the same compound, the composite z-score in test [14] was 0.0853; in test [15], -0.607; in test [16], 0.23; in [18], -0.551; in test [19] it was -0.0465. For the same compound, the composite Z-score in test [2] was -0.391 (inactive). In addition, the z-score in [17] was -0.845; in [20], 0.0324 (inactive).

For `CCCCN1CC=CC23O[C@@H]4/C=C\CCC(C)OC(=O)C4[C@H]2C(=O)N(C(CO)C(C)C)[C@@H]3C1=O` (stereo not given in full), the composite z-score in test [1] was 0.751; in [3] it was -0.126; in test [4], -0.12; in [5] it was 0.815; in test [6] it was -0.407; in test [7] it was 1.13. Further, the composite z-score in test [8] was -0.468; in test [9], 0.212; in [10], -0.409; in test [11], -0.0545; in test [12] it was -0.205; in test [13] it was -0.35. In addition, the composite z-score in test [14] was -0.188; in [15] it was 0.508; in test [16] it was 0.149; in [18], 0.774; in [19], -0.0541. The composite Z-score in [2] was 0.443 (inactive). Further, the z-score in test [17] is -0.0444; in [20] it was 0.323 (inactive).

`CC(C)Cc1ccc(CN2CC[C@@H](NC(=O)Nc3ccccc3)C2)cc1`: the composite z-score in [1] was 0.476; in test [3] it was -0.133; in test [4], -0.0974; in test [5] it was 0.119; in test [6], -0.104; in test [7], 0.397. In addition, the composite z-score in [8] was -0.0489; in [9], 0.214; in test [10], -0.0211; in test [11] it was -0.0844; in test [12] it was -1.63; in [13], 0.0749. For the same compound, the composite z-score in [14] is 0.494; in test [15] it was -0.182; in test [16], -0.0224; in test [18], 0.08; in test [19], 0.244. The composite Z-score in test [2] is -0.119 (inactive). For the same compound, the z-score was -0.749 in test [17] and 0.398 (inactive) in test [20].
